Test results from PubChem BioAssay (Tox21).
Inconclusive results are not listed. The source made the active and inactive calls. Unless noted, calls follow the shape of the dose curve; as a rule, active = well fitted curve in the direction sought with a large enough effect in the repeat runs; inconclusive = weak or mixed curves; inactive = no such curve, though single readings can be large; an effect the other way counts as inactive or inconclusive.

What was measured:
[1] = qHTS assay to identify small molecule antagonists of the sonic hedgehog signaling (Shh) pathway (AID 1259369; calls by dose curve; also: nearly all actives have a fitted effect of over 45% in size; also: potency is read from the fitted curve at half-maximal effect)
Summary of the method: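 For antagonist detection, the reporter line received test compounds together with conditioned medium, incubated 24hr at 37 C, 5% CO2, then luminescence was recorded following 30min room-temperature luciferase reagent incubation.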

[2] = qHTS assay to identify small molecule agonists of the androgen receptor (AR) signaling pathway in the presence of an antagonist - cell viability counter screen (AID 1259379);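 also: MDA-kb2 human breast cancer cells carrying an MMTV luciferase reporter; series mostly up to about 92 µM; nearly all actives have a fitted effect of over 25% in size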
Summary of the method: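 Seed MDA-kb2 at 3,000 cells/well; incubate 5 hr, 37C, 0% CO2. Add nilutamide to 3.0uM final, then pin compounds at 15 concentrations. Incubate 16 hr. Add CellTiter-Fluor at 15 hr, read fluorescence after 1 hr.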

[3] = qHTS assay to identify small molecule agonists of the estrogen receptor beta (ER-beta) signaling pathway - cell viability counter screen (AID 1259380); also: nearly all actives have a fitted effect of over 30% in size
Summary of the method: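 CellTiter-Glo read, 30 min RT, same wells as bla assay; cells ER-beta-UAS-bla HEK293T; 16 hr compound, 37C; medium 2% charcoal-stripped FBS.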

[4] = biological target: Androgen receptor (Homo sapiens) (UniProt P10275); assay: qHTS assay to identify small molecule agonists of the androgen receptor (AR) signaling pathway in the presence of an antagonist (AID 1259381; calls by dose curve; also: nearly all actives have a fitted effect of over 15% in size; also: potency is read from the fitted curve at half-maximal effect)
Summary of the method: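 Test compounds at 15 concentrations were incubated for 16hr with MDA-kb2 reporter cells in presence of 3.0uM nilutamide (final). Signal: ONE-Glo luciferase luminescence.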

[5] = qHTS assay to identify small molecule antagonists of the estrogen receptor beta (ER-beta) signaling pathway - cell viability counter screen (AID 1259382); also: series mostly up to about 92 µM; nearly all actives have a fitted effect of over 55% in size
Summary of the method: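 In this multiplexed counter screen, cells were seeded at 2,000 per well in medium with 2% charcoal-stripped FBS and incubated 6 hr before compound and 1nM final E2 were added. Sixteen hours later, ATP-based luminescence reported viability.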

[6] = biological target: Estrogen receptor (Homo sapiens) (UniProt P03372); assay: qHTS assay to identify small molecule agonists of the estrogen receptor alpha (ER-alpha) signaling pathway in the presence of an antagonist (AID 1259383; calls by dose curve; also: top concentration of the series differs between compounds; nearly all actives have a fitted effect of over 15% in size)
Summary of the method: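 Stably transfected VM7Luc4E2 reporter cells, kept 5 days in charcoal-stripped serum, received ICI-182,780 at 10.0nM final before compound addition. Following 22hr incubation at 37C and 5% CO2, luciferase signal was read by luminescence.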

[7] = qHTS assay to identify small molecule agonists or antagonists of the thyroid stimulating hormone receptor (TSHR) signaling pathway - wild type cell line counter screen (AID 1259384; calls by dose curve)
Summary of the method: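 Wild-type Hek293 cells, 800/well, 18 h at 37C, then compound with Ro20-1724 for 30 min RT. cAMP by HTRF (cAMP-d2/anti-cAMP cryptate), 1 h RT, fluorescence read. 15 concentrations, triplicates.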

[8] = biological target: Thyrotropin receptor (Homo sapiens) (UniProt P16473); assay: qHTS assay to identify small molecule antagonists of the thyroid stimulating hormone receptor (TSHR) signaling pathway (AID 1259385; calls by dose curve; also: nearly all actives have a fitted effect of over 20% in size)
Summary of the method: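 TSHR-HEK293 cells (800/well) plated 18 h, then compounds with Ro20-1724 and TSH at 1.5 ng/mL final, 30 min at room temperature. cAMP quantified by HTRF (cAMP-d2/anti-cAMP-cryptate, 1 h); 15 concentrations in triplicate.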

[9] = qHTS assay to identify small molecule agonists of the estrogen receptor alpha (ER-alpha) signaling pathway in the presence of an antagonist - cell viability counter screen (AID 1259386);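 also: series mostly up to about 92 µM; cells exposed to compounds for 22 h at 37 °C before the viability read; nearly all actives have a fitted effect of over 30% in size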
Summary of the method: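 Viability counter screen using VM7Luc4E2 (full-length ER-alpha, four ERE-luciferase). The cells were treated with compounds alongside ICI-182,780 10.0nM for 22hr, and live-cell protease fluorescence was quantified with CellTiter-Fluor.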

[10] = qHTS assay to identify small molecule antagonists of the progesterone receptor (PR) signaling pathway - cell viability counter screen (AID 1346798); also: series mostly up to about 92 µM; nearly all actives have a fitted effect of over 50% in size
Summary of the method: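 Measures cytotoxicity in parallel with the PR antagonist reporter read: HEK293T PR-UAS-bla cells get compound and R5020 for 16 hr, and remaining viable cells are quantified by CellTiter-Glo luminescence.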

[11] = qHTS assay to identify small molecule antagonists of the TGF-beta/Smad signaling pathway - cell viability counter screen (AID 1346824); also: nearly all actives have a fitted effect of over 50% in size
Summary of the method: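 SBE-bla HEK 293T cells, incubated overnight, then compound plus 0.25 ng/mL TGF-beta1 (stock added) for 5 hr at 37 C. Viability was read in the same wells by CellTiter-Glo luminescence after 30 min at room temperature.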

[12] = qHTS assay to identify small molecule agonists of the TGF-beta/Smad signaling pathway (AID 1346859; active = well fitted activation curve with a large enough effect in the signal ratio in the repeat runs, not every such curve was filed as active; the % refers to the signal ratio; also: series mostly up to about 77 µM)
Summary of the method: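 Beta-lactamase reporter activity downstream of Smad binding elements was measured in stably transfected HEK 293T cells; compounds were incubated for 5 hr, substrate for 2 hr at room temperature.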

[13] = biological target: Thyrotropin-releasing hormone receptor (Homo sapiens) (UniProt P34981); assay: qHTS assay to identify small molecule antagonists of the thyrotropin-releasing hormone receptor (TRHR) signaling pathway (AID 1346877; active = well fitted inhibition curve with a large enough effect in the repeat runs, not every such curve was filed as active; also: series mostly up to about 51 µM)
Summary of the method: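 Following an 18 h incubation at 37 °C and a 2 h calcium dye load, TRHR-HEK293 cells were exposed to compound (5 min, room temperature) and challenged with TRH, 1 nM final.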

[14] = biological target: Thyrotropin-releasing hormone receptor (Homo sapiens) (UniProt P34981); assay: qHTS assay to identify small molecule agonists of the thyrotropin-releasing hormone receptor (TRHR) signaling pathway (AID 1346891; calls by dose curve;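 also: HEK293 cells expressing TRHR with calcium dye readout; series mostly up to about 58 µM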)
Summary of the method: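 Overnight-plated (18 h, 37 °C, 5% CO2) TRHR-Hek293 cells; 2 h calcium dye at 37 °C; compound in DMSO; 3-min kinetic fluorescence read.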

[15] = biological target: Progesterone receptor (Homo sapiens) (UniProt P06401); assay: qHTS assay to identify small molecule agonists of the progesterone receptor (PR) signaling pathway (AID 1346784; calls by dose curve; also: nearly all actives have a fitted effect of over 30% in size)
Summary of the method: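 Seed PR-UAS-bla HEK 293T cells (2% charcoal-stripped FBS), incubate 6 hr at 37C; add compounds in DMSO, 16 hr at 37C; add LiveBLAzer B/G substrate, 2 hr RT; read fluorescence intensity.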

[16] = biological target: Progesterone receptor (Homo sapiens) (UniProt P06401); assay: qHTS assay to identify small molecule antagonists of the progesterone receptor (PR) signaling pathway (AID 1346795; active = well fitted inhibition curve with a large enough effect in the signal ratio in the repeat runs, not every such curve was filed as active; the % refers to the signal ratio)
Summary of the method: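 Screening used a GripTite HEK293T line with PR-responsive UAS-beta-lactamase. Cells were challenged with compound in the presence of 1 nM R5020 final for 16 hr at 37C; B/G FRET substrate, 2 hr room temperature, fluorescence.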

[17] = qHTS assay to identify small molecule agonists of the progesterone receptor (PR) signaling pathway - cell viability counter screen (AID 1346799; calls by dose curve; also: nearly all actives have a fitted effect of over 45% in size)
Summary of the method: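 Using the same plates as the PR reporter screen, HEK293T PR-UAS-bla cells received compounds for 16 hr at 37C and were then lysed with CellTiter-Glo; luminescence was read 30 min later at room temperature.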

[18] = qHTS assay to identify small molecule agonists of the TGF-beta/Smad signaling pathway - cell viability counter screen (AID 1346829); also: top concentration of the series differs between compounds; nearly all actives have a fitted effect of over 45% in size
Summary of the method: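 Luminescence from CellTiter-Glo, read after a 30 min room-temperature incubation, gives cell viability of SBE-bla HEK 293T cells treated 5 hr with compounds at 37 C.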

[19] = biological target: Estrogen receptor beta (Homo sapiens) (UniProt Q92731); assay: qHTS assay to identify small molecule agonists of the estrogen receptor beta (ER-beta) signaling pathway (AID 1259377; active = well fitted activation curve with a large enough effect in the signal ratio in the repeat runs, not every such curve was filed as active; the % refers to the signal ratio)
Summary of the method: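 Screening used GripTite ER-beta-UAS-bla cells held in 2% charcoal-stripped FBS medium. After overnight (16 hr) compound incubation at 37C, beta-lactamase activity was detected with a FRET substrate by fluorescence.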

[20] = biological target: Estrogen receptor beta (Homo sapiens) (UniProt Q92731); assay: qHTS assay to identify small molecule antagonists of the estrogen receptor beta (ER-beta) signaling pathway (AID 1259378; active = well fitted inhibition curve with a large enough effect in the signal ratio in the repeat runs, not every such curve was filed as active; the % refers to the signal ratio)
Summary of the method: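 ER-beta-UAS-bla HEK293T cells in 2% charcoal-stripped FBS medium treated with compound plus 1nM final 17-beta-estradiol for 16 hr at 37C. Beta-lactamase reporter read by FRET substrate fluorescence after 2 hours at room temperature.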
% is scaled to controls: 0 for no effect and ±100 for the full control effect.

Thyrotropin-releasing hormone receptor (Homo sapiens), sequence (P34981 whole entry, looked up): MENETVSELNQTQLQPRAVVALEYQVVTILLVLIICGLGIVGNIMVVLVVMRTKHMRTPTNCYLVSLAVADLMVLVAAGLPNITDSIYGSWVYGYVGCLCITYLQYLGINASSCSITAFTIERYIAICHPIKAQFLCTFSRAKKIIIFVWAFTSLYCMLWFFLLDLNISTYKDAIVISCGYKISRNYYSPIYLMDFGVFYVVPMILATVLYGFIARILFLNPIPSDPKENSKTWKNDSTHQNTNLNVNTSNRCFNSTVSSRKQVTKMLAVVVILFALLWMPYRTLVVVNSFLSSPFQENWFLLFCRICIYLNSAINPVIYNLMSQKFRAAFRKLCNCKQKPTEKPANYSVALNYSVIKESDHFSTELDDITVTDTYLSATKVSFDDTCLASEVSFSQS
Estrogen receptor beta (Homo sapiens), sequence (Q92731 whole entry, looked up): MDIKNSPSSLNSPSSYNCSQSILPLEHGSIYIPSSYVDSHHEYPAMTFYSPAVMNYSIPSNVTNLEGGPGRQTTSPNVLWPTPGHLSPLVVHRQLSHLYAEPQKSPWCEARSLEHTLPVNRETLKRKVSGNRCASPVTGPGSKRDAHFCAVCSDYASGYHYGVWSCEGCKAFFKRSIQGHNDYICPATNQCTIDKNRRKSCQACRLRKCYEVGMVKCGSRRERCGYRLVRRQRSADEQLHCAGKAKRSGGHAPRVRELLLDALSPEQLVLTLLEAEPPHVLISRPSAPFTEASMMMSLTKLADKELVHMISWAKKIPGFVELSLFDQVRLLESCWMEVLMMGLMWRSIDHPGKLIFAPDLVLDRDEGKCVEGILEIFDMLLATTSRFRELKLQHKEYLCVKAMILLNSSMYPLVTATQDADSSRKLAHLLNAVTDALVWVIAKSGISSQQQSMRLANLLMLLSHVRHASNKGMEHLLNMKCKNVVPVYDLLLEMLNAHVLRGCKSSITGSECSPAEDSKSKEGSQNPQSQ
Progesterone receptor (Homo sapiens), sequence (P06401 whole entry, looked up): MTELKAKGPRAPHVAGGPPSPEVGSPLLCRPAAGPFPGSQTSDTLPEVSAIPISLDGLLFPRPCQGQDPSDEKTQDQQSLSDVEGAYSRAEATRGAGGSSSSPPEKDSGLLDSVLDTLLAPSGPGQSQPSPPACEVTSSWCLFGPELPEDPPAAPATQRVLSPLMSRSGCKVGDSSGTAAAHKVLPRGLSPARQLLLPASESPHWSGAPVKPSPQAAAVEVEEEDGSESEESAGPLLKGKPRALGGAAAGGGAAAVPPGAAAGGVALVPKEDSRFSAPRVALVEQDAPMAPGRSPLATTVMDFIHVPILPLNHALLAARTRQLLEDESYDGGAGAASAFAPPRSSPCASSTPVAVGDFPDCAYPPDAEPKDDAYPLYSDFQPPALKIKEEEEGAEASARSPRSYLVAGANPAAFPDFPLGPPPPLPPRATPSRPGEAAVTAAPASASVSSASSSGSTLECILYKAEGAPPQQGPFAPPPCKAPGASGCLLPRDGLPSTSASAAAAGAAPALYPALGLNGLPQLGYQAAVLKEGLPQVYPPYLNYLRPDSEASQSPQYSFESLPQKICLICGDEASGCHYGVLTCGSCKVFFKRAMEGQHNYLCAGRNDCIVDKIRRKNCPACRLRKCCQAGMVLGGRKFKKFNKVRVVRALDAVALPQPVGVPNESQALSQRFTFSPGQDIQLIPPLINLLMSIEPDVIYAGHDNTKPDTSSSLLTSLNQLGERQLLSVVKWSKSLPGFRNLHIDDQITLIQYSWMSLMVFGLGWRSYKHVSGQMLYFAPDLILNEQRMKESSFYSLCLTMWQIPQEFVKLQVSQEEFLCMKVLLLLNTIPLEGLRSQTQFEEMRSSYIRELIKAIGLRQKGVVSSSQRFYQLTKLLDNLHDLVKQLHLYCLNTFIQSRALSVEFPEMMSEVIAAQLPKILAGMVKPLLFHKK
Androgen receptor (Homo sapiens), sequence (P10275 whole entry, looked up): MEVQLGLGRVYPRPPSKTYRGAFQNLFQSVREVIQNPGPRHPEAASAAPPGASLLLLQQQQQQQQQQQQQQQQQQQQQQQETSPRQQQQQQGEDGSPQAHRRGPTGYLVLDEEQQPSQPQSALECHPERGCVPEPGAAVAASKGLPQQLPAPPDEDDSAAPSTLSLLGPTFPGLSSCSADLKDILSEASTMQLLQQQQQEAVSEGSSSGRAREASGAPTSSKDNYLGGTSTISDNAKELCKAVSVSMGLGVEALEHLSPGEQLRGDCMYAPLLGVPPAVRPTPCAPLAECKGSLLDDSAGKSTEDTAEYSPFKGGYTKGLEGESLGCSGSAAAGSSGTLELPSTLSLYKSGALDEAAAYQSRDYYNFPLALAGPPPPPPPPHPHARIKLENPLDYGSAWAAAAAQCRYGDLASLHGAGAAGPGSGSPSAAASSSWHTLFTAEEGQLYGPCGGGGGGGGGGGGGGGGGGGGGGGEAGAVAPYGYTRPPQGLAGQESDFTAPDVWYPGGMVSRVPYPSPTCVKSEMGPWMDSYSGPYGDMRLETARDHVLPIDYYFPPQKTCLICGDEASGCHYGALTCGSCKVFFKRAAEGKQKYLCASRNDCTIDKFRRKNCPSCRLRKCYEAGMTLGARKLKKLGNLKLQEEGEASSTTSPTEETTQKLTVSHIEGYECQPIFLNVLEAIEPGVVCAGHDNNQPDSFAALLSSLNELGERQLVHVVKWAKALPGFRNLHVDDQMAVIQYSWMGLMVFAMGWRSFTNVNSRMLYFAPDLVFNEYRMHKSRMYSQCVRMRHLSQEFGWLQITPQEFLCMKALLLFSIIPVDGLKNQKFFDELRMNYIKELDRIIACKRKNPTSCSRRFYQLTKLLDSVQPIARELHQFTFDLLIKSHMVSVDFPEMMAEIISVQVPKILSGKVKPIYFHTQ
Estrogen receptor (Homo sapiens), sequence (P03372 whole entry, looked up): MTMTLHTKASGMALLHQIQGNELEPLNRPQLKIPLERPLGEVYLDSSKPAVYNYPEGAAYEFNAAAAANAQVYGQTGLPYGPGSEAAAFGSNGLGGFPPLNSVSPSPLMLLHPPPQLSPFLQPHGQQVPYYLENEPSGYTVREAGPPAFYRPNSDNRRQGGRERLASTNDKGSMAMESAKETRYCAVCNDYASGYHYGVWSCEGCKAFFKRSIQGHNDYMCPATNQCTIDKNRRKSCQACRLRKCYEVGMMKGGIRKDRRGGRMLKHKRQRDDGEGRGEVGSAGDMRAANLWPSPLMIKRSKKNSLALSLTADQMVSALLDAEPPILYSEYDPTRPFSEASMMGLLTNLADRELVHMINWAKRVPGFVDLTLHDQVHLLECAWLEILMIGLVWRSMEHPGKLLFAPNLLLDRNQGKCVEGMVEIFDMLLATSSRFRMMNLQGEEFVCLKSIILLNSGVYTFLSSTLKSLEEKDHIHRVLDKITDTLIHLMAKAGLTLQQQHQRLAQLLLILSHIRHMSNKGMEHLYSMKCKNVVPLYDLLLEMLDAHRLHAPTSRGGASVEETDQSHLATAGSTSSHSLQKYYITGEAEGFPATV
Thyrotropin receptor (Homo sapiens), sequence (P16473 whole entry, looked up): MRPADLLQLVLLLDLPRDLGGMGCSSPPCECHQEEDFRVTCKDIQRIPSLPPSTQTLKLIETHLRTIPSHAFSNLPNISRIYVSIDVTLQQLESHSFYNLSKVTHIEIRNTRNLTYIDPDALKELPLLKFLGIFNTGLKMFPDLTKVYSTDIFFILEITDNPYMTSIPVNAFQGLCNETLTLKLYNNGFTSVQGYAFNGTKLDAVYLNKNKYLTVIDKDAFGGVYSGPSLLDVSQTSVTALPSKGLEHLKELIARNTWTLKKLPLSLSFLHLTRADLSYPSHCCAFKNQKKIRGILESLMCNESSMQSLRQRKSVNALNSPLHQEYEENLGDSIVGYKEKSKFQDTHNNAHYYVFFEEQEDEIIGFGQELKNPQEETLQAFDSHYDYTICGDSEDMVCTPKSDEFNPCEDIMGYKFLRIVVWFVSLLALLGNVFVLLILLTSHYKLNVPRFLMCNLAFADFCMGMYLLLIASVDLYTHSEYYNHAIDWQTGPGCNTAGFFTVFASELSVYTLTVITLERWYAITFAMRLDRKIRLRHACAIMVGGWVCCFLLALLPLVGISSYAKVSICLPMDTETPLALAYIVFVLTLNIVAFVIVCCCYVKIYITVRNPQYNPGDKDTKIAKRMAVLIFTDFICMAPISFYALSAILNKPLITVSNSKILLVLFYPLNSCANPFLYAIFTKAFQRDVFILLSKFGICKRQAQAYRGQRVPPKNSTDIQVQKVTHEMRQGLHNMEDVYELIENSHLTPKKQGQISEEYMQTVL

C[C@@H]1C[C@H]2[C@@H]3C[C@H](F)C4=CC(=O)C(Cl)=C[C@]4(C)[C@@]3(F)[C@@H](O)C[C@]2(C)[C@@]1(O)C(=O)CO
inactive: Potency [2] | Potency [3] | outcome [5] | outcome [6] | outcome [7] | outcome [8] | Potency [9] | Potency [10] | outcome [11] | outcome [12] | outcome [13] | Potency [14]
active: Potency [1] 18.8 µM | Potency [4] 4.7 nM

CC/C=C\CCOC(C)OCC (stereo unspecified)
inactive: Potency [1] | Potency [2] | Potency [3] | outcome [5] | outcome [6] | outcome [7] | outcome [8] | Potency [9] | Potency [15] | Potency [16] | Potency [10] | Potency [17] | outcome [11] | outcome [18] | outcome [12] | outcome [13] | Potency [14]

CC(=O)Oc1cccc(C)c1
inactive: Potency [1] | Potency [2] | Potency [3] | outcome [5] | outcome [6] | outcome [7] | outcome [8] | Potency [9] | Potency [15] | Potency [16] | Potency [10] | Potency [17] | outcome [11] | outcome [18] | outcome [12] | outcome [13] | Potency [14]

C=C[Si](OC(C)=O)(OC(C)=O)OC(C)=O
active: Potency [1] 30.6 µM
inactive: Potency [2] | Potency [3] | Potency [4] | outcome [5] | outcome [6] | outcome [7] | outcome [8] | Potency [9] | Potency [15] | Potency [16] | Potency [10] | Potency [17] | outcome [11] | outcome [18] | outcome [12] | outcome [13] | Potency [14]

CCCCOCCOC(=O)COc1cc(Cl)c(Cl)cc1Cl
inactive: Potency [1] | Potency [19] | Potency [2] | Potency [4] | outcome [5] | outcome [6] | outcome [7] | outcome [8] | Potency [9] | Potency [15] | Potency [16] | Potency [10] | Potency [17] | outcome [11] | outcome [18] | outcome [12] | outcome [13] | Potency [14]

CC1=C(C/C=C(\C)CCC[C@H](C)CCC[C@H](C)CCCC(C)C)C(=O)c2ccccc2C1=O
inactive: Potency [1] | Potency [19] | Potency [2] | outcome [5] | outcome [7] | outcome [8] | Potency [9] | Potency [15] | Potency [16] | Potency [10] | outcome [11] | outcome [18] | outcome [12]

CN1CCN(c2cc3c(nn2)Oc2ccccc2N3C)CC1
inactive: activity change, negative = inhibition [1] -8.36% [at 19 µM] | activation [19] 7.81% [at 19 µM] | activity change, negative = cytotoxicity [2] 0.723% [at 19 µM] | activity change, negative = cytotoxicity [3] 2.64% [at 19 µM] | activity change, negative = cytotoxicity [5] -0.299% [at 19 µM] | cAMP activity change [7] -3.2% [at 18.9 µM] | activity change, negative = cytotoxicity [9] -4.4% [at 19 µM] | activation [15] 0.134% [at 19 µM] | activity change, negative = inhibition [16] 15.6% [at 18.9 µM] | activity change, negative = cytotoxicity [10] -18% [at 18.9 µM] | activity change, negative = cytotoxicity [17] -4.66% [at 19 µM] | viability change, negative = cytotoxic [11] 1.43% [at 15.8 µM] | activation [12] 3.68% [at 15.8 µM]

N[C@H](C(=O)O)[C@@H](O)c1ccc(O)c(O)c1
inactive: Potency [19] | Potency [20] | Potency [2] | outcome [5] | outcome [6] | outcome [7] | outcome [8] | Potency [9] | Potency [15] | Potency [16] | Potency [10] | Potency [17] | outcome [11] | outcome [12] | outcome [13] | Potency [14]

CCCCCCCCCC[N+](C)(C)[O-]
inactive: Potency [19] | Potency [20] | Potency [3] | Potency [4] | outcome [5] | outcome [6] | Potency [9] | Potency [15] | Potency [16] | Potency [10] | Potency [17] | outcome [11] | outcome [18] | outcome [12] | outcome [13] | Potency [14]

C[N+]12CCC(CC1)C(OC(=O)C(O)(c1ccccc1)c1ccccc1)C2 (stereo unspecified)
inactive: Potency [1] | Potency [3] | outcome [5] | outcome [7] | outcome [8] | Potency [9] | Potency [15] | Potency [16] | Potency [10] | Potency [17] | outcome [11] | outcome [18] | outcome [12] | outcome [13] | Potency [14]

COc1cc(-c2ccc(=O)[nH]n2)ccc1OC(F)F
inactive: Potency [19] | Potency [20] | Potency [2] | Potency [3] | outcome [5] | outcome [6] | outcome [7] | outcome [8] | Potency [9] | Potency [15] | Potency [16] | Potency [10] | Potency [17] | outcome [11] | outcome [18] | outcome [12] | outcome [13] | Potency [14]

COCCOCC(OC)OC
inactive: Potency [19] | Potency [20] | Potency [3] | outcome [5] | outcome [6] | outcome [7] | outcome [8] | Potency [9] | Potency [15] | Potency [16] | Potency [10] | Potency [17] | outcome [11] | outcome [12] | outcome [13] | Potency [14]
